# Reference: PubChem BioAssay (NCATS)
# Where “and” joins values, the source holds several entries; their conditions need not be identical. Equal entries are not always repeated. Inconclusive results are not listed. Entries that show only a call come without a potency. Calls of active or inactive are those of the source. Unless noted, the call rests on the fitted dose curve; in most records, active means well fitted curve in the direction sought with a large enough effect; inconclusive means small, poorly fitted or top-dose-only effect, or another doubt; inactive means no such curve, though single readings can be large; an effect the other way counts as inactive or inconclusive.
# Legend:
# [1] = S16 Schwann cell PMP22 intronic element firefly luciferase assay (AID 624032); further: nearly all actives have a fitted effect of over 30% in size; further: potency means the concentration at half of the fitted maximal effect
# Method in brief: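 Luciferase reporter of PMP22 intronic-element expression in stably transfected S16 rat Schwann cells, read by ONE-Glo luminescence after 24 h compound exposure at 37 C. Activity scaled between DMSO (0%) and positive-control PTC124; concentration-effect curves quality-classified.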
# [2] = Cytotoxicity counterscreen for NFkB agonists and antagonists (AID 624476)
# [3] = qHTS Assay for Identification of Small Molecule Agonists for NFkB Signaling Pathway. (AID 624478)
# Method in brief: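 NFkB-bla ME-180 cells carry a beta-lactamase reporter. They received compound plus TNF alpha at 10 pM final (its EC50) for 5 h at 37 C. Reporter activity was read as 460/530 nm emission ratio after 2 h LiveBLAzer substrate loading.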
# [4] = qHTS Assay for Identification of Small Molecule Antagonists for NFkB Signaling Pathway. (AID 624479; calls by dose curve;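 further: pathway stimulated with TNF alpha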)
# [5] = Cell Proliferation Assay against the TMD8 Cell Line (AID 651645); details: TMD8 DLBCL cell line proliferation/viability; at 46.1 µM (top of the series) unless noted;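 further: cells exposed to compound for 48 h before reading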
# Method in brief: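 Seed log-phase TMD8 cells in RPMI containing 5% FBS, add compounds at once, incubate 48 hours at 37C. Equilibrate to room temperature, add CellTiter-Glo, read luminescence after 15 minutes and express relative to DMSO and bortezomib controls.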
# [6] = Cell Proliferation Assay against the TMD8 Cell Line (Caspase readout at 16 hrs) (AID 651712)
# Method in brief: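 Apoptotic response of TMD8 cells was judged from caspase 3/7 activation following a 16 hour compound incubation at 37 °C. Luminescent signal was converted to percent activity, with DMSO set as 0% and 9.2 uM final bortezomib as 100%.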
# [7] = Cell Proliferation Assay against the TMD8 Cell Line (Caspase readout at 8 hrs) (AID 651713)
# Method in brief: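 TMD8 cells in RPMI plus 5% FBS were treated with compound for 8 h at 37C. Caspase 3/7 activation was read by Caspase-Glo luminescence. Percent activity was scaled from DMSO (0%) to 9.2 uM bortezomib final (100%).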
# [8] = target: Glutaminase kidney isoform, mitochondrial (Homo sapiens) (UniProt O94925); test: qHTS for Inhibitors of Glutaminase (GLS): LOPAC Validation (AID 624146); further: nearly all actives have a fitted effect of over 60% in size; further: potency means the concentration at half of the fitted maximal effect
# Glutaminase kidney isoform, mitochondrial (Homo sapiens), sequence (O94925 whole entry, looked up, canonical isoform): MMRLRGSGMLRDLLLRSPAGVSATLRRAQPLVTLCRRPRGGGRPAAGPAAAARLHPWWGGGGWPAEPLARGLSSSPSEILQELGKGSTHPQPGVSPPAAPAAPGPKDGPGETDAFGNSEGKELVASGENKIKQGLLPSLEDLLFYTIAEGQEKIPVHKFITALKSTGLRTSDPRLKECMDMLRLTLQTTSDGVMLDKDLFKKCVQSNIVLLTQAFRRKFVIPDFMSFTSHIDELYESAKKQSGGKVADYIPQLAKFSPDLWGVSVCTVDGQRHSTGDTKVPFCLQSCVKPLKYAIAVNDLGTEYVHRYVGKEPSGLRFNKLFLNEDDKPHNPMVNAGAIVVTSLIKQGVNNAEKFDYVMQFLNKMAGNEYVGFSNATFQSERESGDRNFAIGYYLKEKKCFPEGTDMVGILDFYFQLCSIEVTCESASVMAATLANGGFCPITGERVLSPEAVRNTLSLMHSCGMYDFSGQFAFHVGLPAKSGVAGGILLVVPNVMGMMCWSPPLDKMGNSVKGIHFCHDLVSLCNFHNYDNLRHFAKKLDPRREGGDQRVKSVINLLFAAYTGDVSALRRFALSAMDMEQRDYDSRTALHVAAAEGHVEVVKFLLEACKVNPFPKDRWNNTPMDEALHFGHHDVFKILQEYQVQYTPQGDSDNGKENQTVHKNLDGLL
# Method in brief: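 Assay buffer: 45 mM KH2PO4 pH 8.2, 0.02% Tween-20. hKGA acts on L-glutamine (1 mM solution added); product glutamate is reported by an oxidase/peroxidase Amplex Red coupling, with fluorescence taken at baseline and 30 min.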
# [9] = qHTS of Trypanosoma Brucei Inhibitors: LOPAC Validation (AID 624147); further: potency means the concentration at half of the fitted maximal effect
# Method in brief: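 ADP (130 uM final) triggers the TbPYK reaction after compound addition; incubation is 45 min at room temperature. Kinase-Glo Plus is then added and luminescence imaged. Normalized data are fitted to concentration-effect curves.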
# [10] = target: Glucagon-like peptide 1 receptor (Homo sapiens) (UniProt P43220); test: qHTS of GLP-1 Receptor Agonists: LOPAC Validation (AID 624148);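 further: luminescence from a luciferase reporter switched on by cAMP; higher luminescence signal means agonism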
# Glucagon-like peptide 1 receptor (Homo sapiens), sequence (P43220 whole entry, looked up): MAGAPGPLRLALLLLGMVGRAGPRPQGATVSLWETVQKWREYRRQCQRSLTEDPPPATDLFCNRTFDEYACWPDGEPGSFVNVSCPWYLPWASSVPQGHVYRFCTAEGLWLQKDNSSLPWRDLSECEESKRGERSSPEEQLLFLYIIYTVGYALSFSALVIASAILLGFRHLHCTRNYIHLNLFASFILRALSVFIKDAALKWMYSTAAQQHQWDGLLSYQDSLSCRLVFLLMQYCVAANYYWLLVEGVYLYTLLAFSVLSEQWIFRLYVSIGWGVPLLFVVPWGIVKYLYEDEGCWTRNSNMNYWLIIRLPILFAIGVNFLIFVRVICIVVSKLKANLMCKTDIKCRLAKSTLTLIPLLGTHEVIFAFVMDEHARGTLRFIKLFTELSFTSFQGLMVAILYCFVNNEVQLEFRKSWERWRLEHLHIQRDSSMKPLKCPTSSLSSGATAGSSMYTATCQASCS
# Method in brief: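 Agonism scored as increased luciferase luminescence driven by cAMP in HEK293 clones carrying GLP-1R. Cells settled 12 hours, received compound for 4-6 hr at 37 deg C, 5% CO2, and were read after 12 min detection reagent at RT.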
# [11] = qHTS assay for small molecule agonists of the antioxidant response element (ARE) signaling pathway (AID 651741; active means well fitted activation curve with a large enough effect in the signal ratio; the % refers to the signal ratio; further: potency means the concentration at half of the fitted maximal effect)
# Method in brief: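 Quantitative HTS in HepG2 cells stably expressing an ARE-beta-lactamase reporter; 16 h compound exposure at 37 C, followed by 2 h room-temperature incubation with LiveBLAzer B/G FRET substrate and fluorescence measurement.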
# [12] = qHTS assay for small molecule activators of the p53 signaling pathway (AID 651743; active means well fitted activation curve with a large enough effect in the signal ratio, not every such curve was filed as active; the % refers to the signal ratio); details: HCT-116 p53RE-bla, beta-lactamase FRET ratio, 16 h; activation: stronger effect = higher value
# Method in brief: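 Read-out is fluorescence intensity from the LiveBLAzer B/G FRET substrate, added for 2 hours at room temperature after HCT-116 p53RE-bla cells had been incubated with compounds for 16 hours at 37 C.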
# [13] = qHTS assay for small molecule activators of the nuclear factor-kappa B (NF-kB) signaling pathway (AID 651749; active means well fitted activation curve with a large enough effect in the signal ratio; the % refers to the signal ratio); details: NF-kB-bla ME-180 cells, beta-lactamase FRET ratio, 16 h; stronger effect = higher value
# Method in brief: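 Readout: beta-lactamase reporter driven by an NF-kB response element, detected fluorescently as loss of FRET. Cells were the ME-180 line, treated 16 hr at 37C with pin-transferred compound.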
# [14] = target: Tumor necrosis factor (Homo sapiens) (UniProt P01375); test: qHTS assay to identify small molecules that stimulate Tumor Necrosis Factor-alpha (TNF-alpha) secretion (AID 651757; active means well fitted curve in the direction sought with a large enough effect in the signal ratio; the % refers to the signal ratio)
# Tumor necrosis factor (Homo sapiens), sequence (P01375 whole entry, looked up): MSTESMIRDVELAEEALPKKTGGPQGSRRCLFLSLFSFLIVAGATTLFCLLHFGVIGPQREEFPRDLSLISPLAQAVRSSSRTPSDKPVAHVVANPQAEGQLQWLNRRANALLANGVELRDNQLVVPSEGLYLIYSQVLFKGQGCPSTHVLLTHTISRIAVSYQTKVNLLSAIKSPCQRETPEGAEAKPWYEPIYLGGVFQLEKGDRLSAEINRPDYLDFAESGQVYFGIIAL
# Method in brief: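 THP-1 cells (3000/well) exposed to compounds 17 hrs at 37 C. Secreted TNF-alpha detected by HTRF with cryptate- and XL665-labeled anti-TNF-alpha antibodies after 3 hr at room temperature.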
# [15] = qHTS assay for small molecule disruptors of the mitochondrial membrane potential - 1 hr assay (AID 651754; calls by dose curve; further: nearly all actives have a fitted effect of over 35% in size)
# Method in brief: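 HepG2 cells, attached overnight, were exposed to compound for 1 hr at 37C, then stained 30 min with a potentiometric dye. Ratio of red aggregate (590nm) to green monomer (535nm) fluorescence reports membrane potential; collapse shifts signal toward green.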
# [16] = qHTS assay for small molecule disruptors of the mitochondrial membrane potential - 5 hr assay (AID 651755; calls by dose curve; further: nearly all actives have a fitted effect of over 40% in size)
# Method in brief: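 HepG2, 2,000 cells/well, overnight attach; cpd or DMSO 5 hr, 37C/5% CO2; Mito-MPS 30 min 37C; fluor 490/535 + 540/590 nm.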
# [17] = qHTS of Nrf2 Activators: LOPAC Validation (AID 624149)
# Method in brief: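 AREc32_Fluc cells, 1000/well in OPTI-MEM with 5% FBS, grown overnight, then exposed to compounds for 24 hr at 37 deg C, 5% CO2. ARE-driven firefly luciferase read by Steady-Glo luminescence after 30 min at RT.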
smiles,measurement,setting,value
O=C(O)c1cccc(-c2noc(-c3ccccc3F)n2)c1,Potency,[1],inactive
Nc1cccc2c1CN(C1CCC(=O)NC1=O)C2=O (stereo not drawn),Potency,[1],inactive
same,Potency,[2],inactive
same,outcome,[3],inactive
same,Potency,[4],inactive
same,viability (% of control),[5],102% [at 92.2 µM]
same,Potency,[6],inactive
same,Potency,[7],inactive
CC1(C)CCC(C)(C)c2cc(NC(=O)c3ccc(C(=O)O)cc3)ccc21,Potency,[1],0.114 µM (active)
C[Se]CCC(N)C(=O)O (stereo not drawn),Potency,[1],inactive
CCCCCCCCOc1ccccc1C(=O)Nc1ccc(C(=O)OCC[N+](C)(CC)CC)cc1,Potency,[1],inactive
CCOc1cc(CC(=O)N[C@@H](CC(C)C)c2ccccc2N2CCCCC2)ccc1C(=O)O,Potency,[1],inactive
CCN(CC)C(=S)SSC(=S)N(CC)CC,Potency,[1],4.55 µM (active)
same,Potency,[8],7.94 µM (active)
same,Potency,[9],9.53 µM (active)
same,outcome,[10],inactive
same,Potency,[11],inactive
same,activation,[12],4.22% (inactive)
same,activation,[13],0.724% (inactive)
CCCc1cc(=O)[nH]c(=S)[nH]1,Potency,[1],inactive
same,Potency,[11],inactive
same,activation,[12],0.119% (inactive) and 0.547% (inactive)
same,Potency,[14],inactive
CCC1=C(C)CN(C(=O)NCCc2ccc(S(=O)(=O)NC(=O)NC3CCC(C)CC3)cc2)C1=O (stereo not drawn),Potency,[1],32.2 µM (active)
O=C(CS(=O)Cc1ccco1)NCC=CCOc1cc(CN2CCCCC2)ccn1 (stereo not drawn),Potency,[1],inactive
O=C(O)c1cc(=O)c2c(OCC(O)COc3cccc4oc(C(=O)O)cc(=O)c34)cccc2o1,Potency,[1],inactive
COc1c2occc2cc2ccc(=O)oc12,Potency,[1],inactive
same,Potency,[11],inactive
same,activation,[12],-0.24% (inactive) and -0.96% (inactive)
same,Potency,[15],inactive
same,Potency,[16],inactive
same,Potency,[14],inactive
O=C(O)CCNC(=O)c1ccc(N=Nc2ccc(O)c(C(=O)O)c2)cc1,Potency,[1],inactive
CN(C)CCc1c[nH]c2ccc(Cn3cncn3)cc12,Potency,[1],inactive
CN(C)C(=O)COC(=O)Cc1ccc(OC(=O)c2ccc(N=C(N)N)cc2)cc1,Potency,[1],inactive
CCCCCCCCCCCCCCCCCCCCCCO,Potency,[1],inactive
N=C(N=C(N)N)N1CCOCC1,Potency,[1],inactive
Nc1ccc(S(N)(=O)=O)cc1,Potency,[1],inactive
same,Potency,[11],inactive
same,activation,[12],-2.72% (inactive)
same,Potency,[15],inactive
same,Potency,[16],inactive
same,Potency,[14],inactive
CNC[C@H](O)c1ccc(O)c(O)c1,Potency,[1],inactive
same,Potency,[8],inactive
same,Potency,[9],inactive
same,outcome,[17],inactive
same,Potency,[11],48.6 µM (active)
same,activation,[12],1.2% (inactive)
COc1cc(OC)c(C(=O)CCCN2CCCC2)c(OC)c1,Potency,[1],inactive
same,Potency,[11],inactive
same,activation,[12],-0.273% (inactive)
same,activation,[13],-0.152% (inactive)
CCCOc1ccc2nc(NC(=O)OC)[nH]c2c1,Potency,[1],inactive
CN1C(C(=O)Nc2ccccn2)=C(O)c2sccc2S1(=O)=O,Potency,[1],inactive
COc1ccc2cc([C@H](C)C(=O)O)ccc2c1,Potency,[1],inactive
same,Potency,[8],inactive
same,Potency,[9],inactive
same,outcome,[10],inactive
same,outcome,[17],inactive
Cc1ccc(NC(=O)c2ccc(CN3CCN(C)CC3)cc2)cc1Nc1nccc(-c2cccnc2)n1,Potency,[1],inactive
same,Potency,[2],inactive
same,outcome,[3],inactive
same,viability (% of control),[5],48.3%
O=C1CCc2ccc(OCCCCN3CCN(c4cccc(Cl)c4Cl)CC3)cc2N1,Potency,[1],22.8 µM (active)
O=c1oc2cc(O)ccc2s1,Potency,[1],inactive
O=C(NCC1CCCCN1)c1cc(OCC(F)(F)F)ccc1OCC(F)(F)F (stereo not drawn),Potency,[1],inactive
Cc1cc2c(s1)Nc1ccccc1N=C2N1CCN(C)CC1,Potency,[1],inactive
